# Bioassay records (PubChem BioAssay)
# Compounds with a hit are over-represented: about 10% of the library has one in this group of screens.
# BAZ2B block: inhibitors of human BAZ2B bromodomain; Q9UIF8; AlphaScreen BAZ2B-H3K14Ac peptide displacement; Potency, µM (doses to about 114 µM), inactives show top-dose activity change, negative = inhibition, usual class: inhibitors; 4.4% of 360,000 active; note: potency is the fitted concentration of half-maximal effect; % is set by controls: 0 for no effect and ±100 for the full control effect; nearly all actives have a fitted effect of over 60% in size
#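 AlphaScreen displacement: compounds (up to 110uM) incubated 30 min at room temperature with a preformed 50 nM BAZ2B/50 nM biotinylated H3K14Ac peptide complex in PBS pH 7.4 with Tween-20. Donor and acceptor beads at 10 ug/mL final added, 20 min light-protected before reading.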
# JMJD2A Tudor: blocks the human JMJD2A Tudor domain; O75164; AlphaScreen JMJD2A-Tudor / H3K4me3 peptide binding; Potency, µM (doses to about 114 µM), inactives show top-dose activity change, negative = inhibition, usual class: inhibitors; 4.4% of 390,000 active; note: potency is the fitted concentration of half-maximal effect; % is set by controls: 0 for no effect and ±100 for the full control effect; nearly all actives have a fitted effect of over 50% in size
# HP1b binding inh: blocks HP1-beta chromodomain binding to methylated histone tails | Potency, µM (series often up to 114 µM), inactives show at the highest dose activity change, negative = inhibition, hits mostly inhibitors | AlphaScreen HP1-beta / biotin-H3K9me3 peptide binding | 0.56% of 390,000 active; note: potency is the fitted concentration of half-maximal effect; nearly all actives have a fitted effect of over 70% in size
#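 AlphaScreen: HP1-beta (50 nM) preformed 30 min with biotin-H3(1-18)K9me3 peptide (50 nM) in PBS pH 7.4, 0.01% Tween-20. Compound added for 30 min at RT, then streptavidin donor/nickel chelate acceptor beads (10 ug/mL) for 30 min.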
# G9a inh: inhibitors of human histone lysine methyltransferase G9a. Q96KQ7. G9a H3K9 monomethylation, AlphaScreen, 2 h. Potency, µM (series often up to 102 µM), inactives show at the highest dose activity, negative = inhibition, hits mostly inhibitors. 8.8% of 350,000 active; note: potency is the fitted concentration of half-maximal effect; % is set by controls: 0 for no effect and ±100 for the full control effect; nearly all actives have a fitted effect of over 75% in size
#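 Using a bead-based AlphaScreen, monomethylated H3K9 product from 2 h room-temperature reactions (G9a 20 nM, peptide 500 nM, SAM 20 uM) was detected with 0.5 ug/mL rabbit anti-H3K9me1 antibody.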
# CtBP-E1A blk: CtBP/E1A binding inhibition | AlphaScreen GST-E1A/His-CtBP binding, 1536-well; stronger effect = lower value | activity change, % (no concentration beside the values) | 0.49% of 340,000 active | AID 651724; in the data active = activity change below about -65%; inconclusive = mostly about -30% to -63%; note: % is set by controls: 0 for no effect and ±100 for the full control effect
#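 In 5 uL wells, 23 nL compound meets equimolar GST-E1A and His-CtBP (5X stock 125 nM each) for 2 h, 37 °C. Beads (5X, 50 ug/mL) then 1 h, 37 °C, dark.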
# Six1-Eya2 inh: blocks human Six1 binding to Eya2 | 0.56% of 360,000 active | AID 651725 | activity change, % (concentration not given with the values) | Q15475+O00167 | AlphaScreen GST-Six1/His-Eya2 binding, biochemical; stronger effect = lower value; in the data active = activity change below about -65%; inconclusive = mostly about -30% to -63%; note: % is set by controls: 0 for no effect and ±100 for the full control effect
# Target sequence (O00167 whole entry, looked up): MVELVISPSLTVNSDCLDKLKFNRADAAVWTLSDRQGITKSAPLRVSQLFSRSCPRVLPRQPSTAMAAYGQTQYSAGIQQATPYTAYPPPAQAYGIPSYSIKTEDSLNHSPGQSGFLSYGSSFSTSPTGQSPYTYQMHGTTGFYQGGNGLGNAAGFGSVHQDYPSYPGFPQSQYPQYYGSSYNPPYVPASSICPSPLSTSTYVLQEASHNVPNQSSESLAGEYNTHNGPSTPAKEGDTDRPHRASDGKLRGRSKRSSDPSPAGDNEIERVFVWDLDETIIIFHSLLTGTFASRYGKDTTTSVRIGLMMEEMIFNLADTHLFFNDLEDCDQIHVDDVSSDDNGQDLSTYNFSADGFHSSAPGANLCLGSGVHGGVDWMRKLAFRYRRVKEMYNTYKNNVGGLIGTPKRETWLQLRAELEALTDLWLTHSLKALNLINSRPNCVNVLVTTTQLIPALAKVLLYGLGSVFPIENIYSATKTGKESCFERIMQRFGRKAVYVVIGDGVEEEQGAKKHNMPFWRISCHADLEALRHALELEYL
# Target sequence (Q15475 whole entry, looked up): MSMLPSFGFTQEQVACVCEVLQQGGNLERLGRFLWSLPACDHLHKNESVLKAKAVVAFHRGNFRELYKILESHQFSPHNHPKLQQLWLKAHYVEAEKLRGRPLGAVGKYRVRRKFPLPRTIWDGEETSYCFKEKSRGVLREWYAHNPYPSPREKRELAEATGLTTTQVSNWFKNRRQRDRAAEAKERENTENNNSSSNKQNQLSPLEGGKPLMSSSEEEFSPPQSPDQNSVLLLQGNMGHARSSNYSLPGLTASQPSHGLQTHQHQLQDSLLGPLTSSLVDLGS
#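 AlphaScreen luminescence read after one hour at 37 °C in darkness. Pin-transferred compounds met GST-Six1 and His-Eya2 protein (5X stock 250 nM/500 nM) plus glutathione donor and Ni-chelate acceptor beads (5X, 50 ug/mL).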
# Starred values were filed as active, the others as inactive; ? = inconclusive; . = no result shown; ! = repeats disagree; [ ] = another dose, or the depositor's remark. Unless noted, calls come from the whole dose curve; as a rule, active = well fitted inhibition curve with a large enough effect; inconclusive = small, poorly fitted or top-dose-only effect; inactive = no such curve, though single readings can be large or run the other way.
SMILES,BAZ2B block,JMJD2A Tudor,HP1b binding inh,G9a inh,CtBP-E1A blk,Six1-Eya2 inh
O=C(Cn1c(-c2cccs2)cc2ccccc21)NCCCN1CCN(c2cccc(Cl)c2)CC1,25µM*,?,37%,?,.,.
Cc1cc2c(s1)c1cnn(Cc3cc(F)c(F)c(F)c3F)c(=O)c1n2C,.,-8%,.,.,.,.
O=[N+]([O-])c1ccccc1N=Nc1ccc(O)cc1O,.,56µM*,?,.,10,-8
Cc1ccc(-n2nc3c(c2NC(=O)c2ccco2)CS(=O)C3)c(C)c1 (stereo not given),9%,-15%,23%,14µM*,-9,2
CC(=O)C1=C(O)C(=O)N(C)C1c1ccccc1[N+](=O)[O-] (stereo not given),-18%,?,?,11µM*,-6,5
Cc1ccc(NC(=O)N2CC3CCCN3c3ccccc32)cc1Cl (stereo not given),28µM*,40µM*,?,8.9µM*,.,.
Cc1ccccc1N1C(=O)CC(Sc2nnc(-c3ccccc3)o2)C1=O (stereo not given),-5%,-6%,-2%,7.9µM*,-2,-1
CCc1cccc(NC(=O)c2sc3nc4n(c(=O)c3c2C)CCC4)c1,-18%,-1%,20%,21%,?,-14
Cc1ccc(-n2ncc(C(=O)N3CCN(C4CCCCC4)CC3)c2C2CCN(C(=O)OC(C)(C)C)CC2)cc1C,6%[57.1 µM],-13%,21%,-1%[59 µM],.,.
O=C(NCC(=O)N1CCN(c2cccc(Cl)c2)CC1)c1ccc(Br)o1,0%,-11%,18%,12%,6,-3
c1ccc(-c2cnc(-c3ccccn3)nn2)cc1,.,14µM*,27%,.,-86*,-91*
Cn1cccc1Cc1nnc(SCC(=O)NC2CCCC2)n1CCc1ccccc1,-34%,?,9%,79µM*,-3,-5
Oc1ccccc1N=N/C(=N/Nc1ccccc1O)c1ccccc1,?,-35%,-2%,7%[2.33 µM],-1,-2
CC(C)COc1ccc(-c2nn(-c3ccccc3)cc2/C=C2/SC(=S)N(CC(=O)O)C2=O)cc1,45µM*,45µM*,40µM*,50µM*,.,-7
Cc1cc(C)cc(NC(c2cccc(Cl)c2)c2nnc(-c3ccccc3)o2)c1 (stereo not given),-28%,-30%,13%,-7%[59 µM],.,.
Cn1c(=S)[nH]c2[nH]c(=O)cnc2c1=O,-10%,89µM*,25%,?,17,5
Cc1ccc(NC(=O)CN2C(=O)CSc3ccc(S(=O)(=O)N(C)C)cc32)cc1C,-7%,-24%,-12%,1%[59 µM],.,.
Cn1cccc1/C=C1\CC(C(C)(C)C)C/C(=C\c2cccn2C)C1=O (stereo not given),28µM*,40µM*,?,?,-5,-18
CCN1CCN(c2cc3c(nn2)Oc2ccccc2N3C)CC1,5%,12%,15%,50µM*,?,?
Cc1cc(O)c(C(=O)/C=C/c2ccccc2O)c(=O)o1,?,?,2%,50µM*,.,-2
CC#Cc1cc2c(cc1O)CCC1C2CCC2(C)C(O)CCC12 (stereo not given),.,79µM*,?,.,3,-9
COc1ccc(/C=N/NC(=O)CN2CCCc3ccccc32)c(OC)c1,50µM*,50µM*,?,?,-22,-24
COc1ccc(N2CCN(C(=O)CCNC(=O)c3ccc(C(C)(C)C)cc3)CC2)cc1,?,?,-16%,45µM*,-6,-7
Cc1c(Cl)cccc1NC(=O)c1oc2ccc(S(=O)(=O)N3CCC4(CC3)OCCO4)cc2c1C,5%,-10%,33%,-19%[59 µM],.,.
CCN(CC)S(=O)(=O)c1ccc(/C=C/C(=O)Nc2ccc(N3CCOCC3)cc2)cc1,?,?,-18%,45µM*,.,-17
